# Measurements: the supplement of paper PMC12282887
# ± gives the standard deviation of the averaged measurements.
# How the values were obtained:
# Assay in all cases: promoter activity interaction Z-score (Lux/OD deviation from empty-vector control); higher = stronger promoter induction by the compound
# [1] = test system: E. coli BW25113 robp lux reporter
# Outline: (§1)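 OD600 and luminescence of E. coli BW25113 reporter cultures (40 µl LB Lennox, 384-well plates, 37°C) were measured every 30 min for 12 h. Integration ran over 0–8 h for wild type or 1–9 h for deletion strains, and wells with growth below 10% of the median were dropped. The score is the Z-transformed residual of growth-normalised luminescence fitted against a control.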
# [2] = test system: E. coli BW25113 soxSp lux reporter
# Outline: as §1
# [3] = test system: E. coli BW25113 tolCp lux reporter
# Outline: as §1
# [4] = 1 µg/ml, genetic background: wild type
# [5] = 1 µg/ml, genetic background: ΔmarA
# [6] = 1 µg/ml, genetic background: Δrob
# [7] = 1 µg/ml, genetic background: ΔsoxS
# [8] = 1.9 µg/ml, genetic background: wild type
# [9] = 1.9 µg/ml, genetic background: ΔmarA
# [10] = 1.9 µg/ml, genetic background: Δrob
# [11] = 1.9 µg/ml, genetic background: ΔsoxS
# [12] = 3.8 µg/ml, genetic background: wild type
# [13] = 3.8 µg/ml, genetic background: ΔmarA
# [14] = 3.8 µg/ml, genetic background: Δrob
# [15] = 3.8 µg/ml, genetic background: ΔsoxS
# [16] = 7.7 µg/ml, genetic background: wild type
# [17] = 7.7 µg/ml, genetic background: ΔmarA
# [18] = 7.7 µg/ml, genetic background: Δrob
# [19] = 7.7 µg/ml, genetic background: ΔsoxS
smiles,measurement,setting,value
NC1CONC1=O (stereo not drawn) [Cycloserine D],promoter activity interaction Z-score,[1]; [4],0.73 ± 0.71
same,promoter activity interaction Z-score,[1]; [5],0.0767 ± 0.37
same,promoter activity interaction Z-score,[1]; [6],0.466 ± 0.27
same,promoter activity interaction Z-score,[1]; [7],0.49 ± 0.31
same,promoter activity interaction Z-score,[1]; [8],-0.277 ± 0.26
same,promoter activity interaction Z-score,[1]; [9],0.295 ± 0.52
same,promoter activity interaction Z-score,[1]; [10],0.186 ± 0.67
same,promoter activity interaction Z-score,[1]; [11],0.471 ± 0.99
same,promoter activity interaction Z-score,[1]; [12],-0.466 ± 0.068
same,promoter activity interaction Z-score,[1]; [13],0.31 ± 0.081
same,promoter activity interaction Z-score,[1]; [14],0.0139 ± 0.21
same,promoter activity interaction Z-score,[1]; [15],-0.224 ± 0.093
same,promoter activity interaction Z-score,[1]; [16],-1.02 ± 0.081
same,promoter activity interaction Z-score,[1]; [17],-0.102 ± 0.31
same,promoter activity interaction Z-score,[1]; [18],-0.282 ± 0.25
same,promoter activity interaction Z-score,[1]; [19],-0.361 ± 0.67
same,promoter activity interaction Z-score,[2]; [4],0.217 ± 0.043
same,promoter activity interaction Z-score,[2]; [5],0.0924 ± 0.0091
same,promoter activity interaction Z-score,[2]; [6],0.0464 ± 0.16
same,promoter activity interaction Z-score,[2]; [7],0.093 ± 0.016
same,promoter activity interaction Z-score,[2]; [8],-0.193 ± 0.011
same,promoter activity interaction Z-score,[2]; [9],0.076 ± 0.02
same,promoter activity interaction Z-score,[2]; [10],-0.205 ± 0.024
same,promoter activity interaction Z-score,[2]; [11],0.164 ± 0.2
same,promoter activity interaction Z-score,[2]; [12],-0.0918 ± 0.052
same,promoter activity interaction Z-score,[2]; [13],-0.113 ± 0.019
same,promoter activity interaction Z-score,[2]; [14],0.0335 ± 0.083
same,promoter activity interaction Z-score,[2]; [15],-0.0149 ± 0.074
same,promoter activity interaction Z-score,[2]; [16],-0.198 ± 0.27
same,promoter activity interaction Z-score,[2]; [17],-0.171 ± 0.14
same,promoter activity interaction Z-score,[2]; [18],-0.117 ± 0.11
same,promoter activity interaction Z-score,[2]; [19],-0.174 ± 0.047
same,promoter activity interaction Z-score,[3]; [4],0.33 ± 0.084
same,promoter activity interaction Z-score,[3]; [5],1.18 ± 0.26
same,promoter activity interaction Z-score,[3]; [6],-0.401 ± 0.15
same,promoter activity interaction Z-score,[3]; [7],-0.259 ± 0.83
same,promoter activity interaction Z-score,[3]; [8],-0.543 ± 0.64
same,promoter activity interaction Z-score,[3]; [9],-0.33 ± 0.62
same,promoter activity interaction Z-score,[3]; [10],-0.224 ± 0.69
same,promoter activity interaction Z-score,[3]; [11],0.645 ± 0.11
same,promoter activity interaction Z-score,[3]; [12],0.289 ± 0.26
same,promoter activity interaction Z-score,[3]; [13],0.197 ± 0.06
same,promoter activity interaction Z-score,[3]; [14],0.242 ± 0.12
same,promoter activity interaction Z-score,[3]; [15],-0.045 ± 0.33
same,promoter activity interaction Z-score,[3]; [16],-1.06 ± 0.73
same,promoter activity interaction Z-score,[3]; [17],-0.822 ± 0.7
same,promoter activity interaction Z-score,[3]; [18],-0.397 ± 0.29
same,promoter activity interaction Z-score,[3]; [19],-0.568 ± 0.58
